High-throughput results as filed in PubChem BioAssay.
Rows were chosen to be rich in hits. Some 3.4% of all compounds tested hit in one or more screens of this group.
GPR151 ag – activators of human GPR151. Q8TDV0. PathHunter beta-arrestin GPR151 cells, luminescence. activation, % at 11.2 µM. actives 1% (n = 650,000). AID 1508602; in the data active = activation above about 4.9%;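 note: 0% = median of compound wells and 100% = cells with positive control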
TEAD-YAP inh – TEAD-YAP interaction inhibition. HEK-TIYL cells, TEAD-Gal4/YAP UAS-luciferase luminescence. inhibition, % at 9.12 µM. actives 1.4% (n = 640,000); in the data active = inhibition above about 32%;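 note: 0% = median of test compound wells and 100% = reference inhibitor wells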
MITF primary – human MITF inhibition, primary screen; actives 0.91% (n = 650,000); inhibition, % at 2.6 µM; AlphaScreen MITF homodimerization, bead proximity signal; O75030; AID 1259374; in the data active = inhibition above about 50%;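 note: 0% = vehicle wells with protein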
Target sequence (O75030 whole entry, looked up): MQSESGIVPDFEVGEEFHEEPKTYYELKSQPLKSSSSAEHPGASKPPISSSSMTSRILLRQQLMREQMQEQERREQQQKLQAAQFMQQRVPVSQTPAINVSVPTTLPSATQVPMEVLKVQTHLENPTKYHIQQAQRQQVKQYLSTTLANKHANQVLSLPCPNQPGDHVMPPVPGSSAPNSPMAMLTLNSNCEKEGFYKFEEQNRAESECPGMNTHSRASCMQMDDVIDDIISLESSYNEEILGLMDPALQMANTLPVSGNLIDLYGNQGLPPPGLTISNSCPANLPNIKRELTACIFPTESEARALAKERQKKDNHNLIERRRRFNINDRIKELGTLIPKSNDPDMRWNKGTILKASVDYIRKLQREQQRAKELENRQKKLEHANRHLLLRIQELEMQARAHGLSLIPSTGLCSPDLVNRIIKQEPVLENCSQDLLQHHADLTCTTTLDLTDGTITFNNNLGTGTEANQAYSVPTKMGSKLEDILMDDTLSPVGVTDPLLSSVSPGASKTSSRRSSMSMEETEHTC
FBW7 activator – human FBW7 E3 ligase activation, primary screen; Q969H0; AlphaScreen FBW7–phospho-cyclin E peptide binding, activator screen; normalized activity (activation), % at 26.1 µM; actives 0.13% (n = 650,000); in the data active = normalized activity above about 1.9%;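 note: purified mutant Fbw7 with reduced substrate affinity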
MITF confirm – confirmation of human MITF inhibitors. inhibition, % at 2.6 µM. actives 16% (n = 4,700). shares compounds with MITF primary. AlphaScreen MITF homodimerization, biotin/His-MITF beads. AID 1259372;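 active = inhibition above a cutoff derived from the DMSO control wells, cut at about 28% in these data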;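 note: 0% = MITF dimer wells with DMSO only; inhibitors lower the bead chemiluminescence by keeping MITF from dimerizing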
AS interf DR – counter-screen: compounds optically interfering with AlphaScreen; IC50, µM; shares compounds with MITF primary; AlphaScreen optical interference counterscreen, cell-free; actives 6% (n = 480); AID 1259373; call rule not given here
AlphaScreen intf2 – counter-screen: compounds optically interfering with AlphaScreen. LysRS AlphaScreen counterscreen, signal interference, triplicate. actives 7.6% (n = 4,700). inhibition, % at 2.6 µM. AID 1259376. shares compounds with MITF primary;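 active = inhibition above a cutoff derived from the DMSO control wells, cut at about 30% in these data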
Active calls of the source: *; x = no result given.

SMILES	GPR151 ag	TEAD-YAP inh	MITF primary	FBW7 activator	MITF confirm	AlphaScreen intf2	others
Nc1nc(Nc2ccccc2)cc(Nc2ccc(N3CCOCC3)cc2)n1	-2	15	5	0	x	x
COC(=O)C1=C(C)n2nnnc2NC1c1cc2ccccc2o1 (stereo unspecified)	1	11	77*	0	10	18
c1ccc(CN2CCC(N3CCN(C4CCN(Cc5ccccc5)CC4)CC3)CC2)cc1	0	16	21	0	x	x
CCOC(=O)C1CCCN(c2c(NCCCN3CCN(C)CC3)c(=O)c2=O)C1 (stereo unspecified)	0	5	-3	0	x	x
COc1ccc(C[C@@H]2NC(=O)[C@H]3CN(C(=O)Oc4ccc(F)cc4)CCN3C2=O)cc1	0	10	-10	0	x	x
CCCOC(=O)c1ccc(NC(=O)c2ccc(Cl)c(Cl)c2)cc1	1	-4	4	0	x	x
CCOC(=O)Cc1[nH]nc2c1C1(C(=O)N(CC)c3ccccc31)C(C#N)=C(N)O2 (stereo unspecified)	0	-1	60*	-1	28*	-16	AS interf DR=>6.5
Cc1cccc(Nc2c([N+](=O)[O-])cc([N+](=O)[O-])c3nonc23)c1	0	-14	56*	0	-5	6
O=C(Nc1ccccc1)c1ccc(F)c(S(=O)(=O)N2CCOCC2)c1	-1	-9	-179	0	x	x
CCCc1nc2ccccc2c(NC(=O)CN2CCCC2)c1CC	1	-14	81*	0	19	-10
CCCCNC(=S)NNC(=O)C12CC3CC(CC(C3)C1)C2	1	-8	-7	0	x	x
Fc1ccc(CN2CCN(C3CCCCCC3)CC2)cc1	2	8	64*	0	16	21
CCCCNC(=O)c1cc(-c2ccc(Br)cc2)on1	-1	-8	52*	0	1	3
c1coc(CN2CCN(Cc3cccc4ccccc34)CC2)c1	-2	-17	76*	0	15	16
CN(C)/C=C/C=C/C(=O)c1cccc(C(=O)/C=C/C=C/N(C)C)c1O	1	-8	56*	0	79*	-11	AS interf DR=>6.5
CCN1CCC(Oc2ccc(-c3ccc(C#N)cc3)cc2)CC1	4	-15	3	0	x	x
COc1ccc(OC)c(CN2CCN(Cc3cc(OC)ccc3OC)CC2)c1	3	-2	57*	0	-4	-3
Cc1cc2oc3c(c(=O)c2cc1Cl)C(c1cccnc1)N(CCCN(C)C)C3=O (stereo unspecified)	-1	1	-2	0	x	x
Nc1n[nH]c(CC(=O)N(Cc2ccco2)C2(C(=O)Nc3ccccc3)CCCCC2)n1	-1	-6	66*	0	96*	101*
Fc1ccccc1CN1CCN(Cc2cccc3ccccc23)CC1	-1	-12	74*	0	19	-4
Cc1nc(NCc2c(C)nn(C)c2Cl)sc1-c1ccn(C2CCOC2)n1 (stereo unspecified)	2	3	54*	0	4	-3
OCCN1CCN(Cc2ccc(Br)s2)CC1	0	1	59*	0	-2	5
CCCCCCc1cc2cc(-c3cc4c(c(C)[nH]3)c(=O)oc3cc(=O)c(CCCCCC)cc34)c(=O)oc2cc1O	-1	2	4	0	x	x
O=C(O)CCN(CCC(=O)O)c1ccc(O)cc1	2	-19	69*	-1	48*	-10	AS interf DR=>6.5
CC(=O)NC(=S)Nc1ccccc1C(N)=O	4	13	-13	0	x	x
SMILES	GPR151 ag	TEAD-YAP inh	MITF primary	FBW7 activator	MITF confirm	AlphaScreen intf2	others
CCc1nnc(NS(=O)(=O)c2ccc(NC(=O)COc3ccccc3)cc2)s1	0	4	65*	0	-4	-3
CCCCN1C(=O)NC2NC(=O)NC21 (stereo unspecified)	0	11	94*	-1	86*	54*
COc1cc(/C=C/C(=O)NCc2ccco2)cc(OC)c1OC	1	3	16	0	x	x
CC(/C=N\NC(=O)Cc1cccn1C)=C\c1ccccc1	1	-9	-4	0	x	x
O=C(c1ccc(C#CC2(O)CCCCC2)cc1)N1CCN(c2ccccc2)CC1	2	1	9	0	x	x
O=C(Nc1ccc(I)cc1)c1cccc(S(=O)(=O)N2CCOCC2)c1	2	8	12	0	x	x
Nc1nc(SCC(=O)N2CCc3ccccc32)[nH]c(=O)c1NC(=O)c1ccco1	1	5	11	0	x	x
CN(CC(=O)Nc1cccnc1)S(=O)(=O)c1ccc2[nH]c3c(c2c1)CCCC3	1	-2	-1	0	x	x
CS(=O)(=O)N(CC(=O)Nc1ccc(Cl)c(Cl)c1)c1ccc2c(c1)OCO2	0	-1	-1	1	x	x
O=S(=O)(c1ccccc1)N1CCN(Cc2ccccc2Br)CC1	0	6	73*	0	10	16
CCn1c(=O)n(-c2ccccc2)c(=O)c2c3c(sc21)CN(C(C)=O)CC3	1	3	0	1	x	x
CCc1ccc(NC(=O)C2CC(=O)N(c3ccc(C)cc3)C2)cc1 (stereo unspecified)	1	8	5	0	x	x
COc1cccc(CN2CCN(C3CCCCCC3)CC2)c1	0	9	58*	0	6	-7
CN(CCc1ccccn1)C(=O)COc1ccc2ccccc2c1	-1	-22	84*	1	-10	4
Nc1ccc(S(=O)(=O)N2CCOC3CCCCC32)cc1 (stereo unspecified)	2	-2	76*	0	11	14
O=C([C@H](O)COc1ccc(Br)cc1)N1CCC(Nc2ccc3cnccc3c2)CC1	2	10	-3	0	x	x
CCCC1=NN2C(=N)/C(=C/c3cc(Br)ccc3OCCOc3ccc(C(C)CC)cc3)C(=O)N=C2S1 (stereo unspecified)	0	-11	23	0	x	x
CCCS(=O)(=O)N1CCN(Cc2ccc(OC)cc2OC)CC1	-1	-7	35	0	x	x
Cc1ccc(N=C2NC(=O)CC(C(=O)Nc3ccc(Cl)cc3)S2)cc1C (stereo unspecified)	1	6	78*	0	9	6
COc1cccc(C2=CC(c3ccc(SC)cc3)n3nnnc3N2)c1 (stereo unspecified)	-1	10	11	0	x	x
Cc1cccc(CN2CCN(CCCc3ccccc3)CC2)c1	-2	3	69*	0	-3	2
COC(=O)CN(C)S(=O)(=O)c1c(C)cc(C)cc1C	0	-6	1	0	x	x
N[C@@H](C(=O)N[C@@H]1C(=O)N2C(C(=O)O)=C(CSC3CNNN3)CS[C@H]12)c1ccc(O)cc1 (stereo partly specified) (tested in a mixture with another compound)	2	-1	63*	0	72*	29	AS interf DR=0.67*
CN1CCC(N(C)Cc2c(F)cccc2Cl)CC1	4	7	53*	0	18	7
O=C(NCCc1ccc(O)cc1)c1ccnc(-c2cccs2)c1	1	7	51*	0	51*	0	AS interf DR=>6.8
